From PubChem BioAssay AID1159580 (chemical genetic matrix, 2015)
Out of some 5,500 compounds screened, about 2,000 (36%) were called active. Roughly 18% stayed inconclusive and do not appear here. No stated cut-off is given here; in the data, active means normalized growth mostly below about 0.91 (no sharp cut-off); inconclusive means no clear call, values can overlap the other calls; inactive means mostly above about 0.92. The list shows a part of the results.

Assay: chemical genetic growth profiling, strain panel (AID 1159580);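 further: tested at 20 µM; growth read once vehicle control cultures reached saturation at 30 °C; 1 = growth at the plate median or of vehicle wells; lower values mean less growth of the strain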
Conditions: growth OD
[1] = S. cerevisiae deletion strains, locus YHR030C, strain SLT2, active compounds read low

Measured: normalized growth

CCOC(=O)CCc1cc(N=Cc2cc(Cl)cc(Cl)c2O)c(O)c(N=Cc2cc(Cl)cc(Cl)c2O)c1
active: S. cerevisiae deletion strains, locus YAL013W, strain DEP1, active compounds read low 0.257 | S. cerevisiae deletion strains, locus YBR229C, strain ROT2, active compounds read low 0.225 | S. cerevisiae deletion strains, locus YDL101C, strain DUN1, active compounds read low 0.48 | S. cerevisiae deletion strains, locus YDR150W, strain NUM1, active compounds read low 0.328 | S. cerevisiae deletion strains, locus YEL061C, strain CIN8, active compounds read low 0.254 | S. cerevisiae deletion strains, locus YGR078C, strain PAC10, active compounds read low 0.14 | [1] 0.126 | S. cerevisiae deletion strains, locus YHR087W, strain rtc3, active compounds read low 0.0846 | S. cerevisiae deletion strains, locus YJL187C, strain SWE1, active compounds read low 0.204 | S. cerevisiae deletion strains, locus YJR043C, strain POL32, active compounds read low 0.403 | S. cerevisiae deletion strains, locus YJR075W, strain HOC1, active compounds read low 0.245 | S. cerevisiae deletion strains, locus YKL190W, strain CNB1, active compounds read low 0.537 | S. cerevisiae deletion strains, locus YLR039C, strain RIC1, active compounds read low 0.164 | S. cerevisiae deletion strains, locus YLR058C, strain SHM2 (second series), active compounds read low 0.598 | S. cerevisiae deletion strains, locus YLR085C, strain ARP6, active compounds read low 0.14 | S. cerevisiae deletion strains, locus YLR262C, strain YPT6, active compounds read low 0.156 | S. cerevisiae deletion strains, locus YML094W, strain GIM5, active compounds read low 0.243 | S. cerevisiae deletion strains, locus YMR219W, strain ESC1, active compounds read low 0.278 | S. cerevisiae deletion strains, locus YMR263W, strain SAP30, active compounds read low 0.354 | S. cerevisiae deletion strains, locus YNL153C, strain GIM3, active compounds read low 0.454 | S. cerevisiae deletion strains, locus YNL298W, strain CLA4 (second series), active compounds read low 0.411 | S. cerevisiae deletion strains, locus YNL322C, strain KRE1, active compounds read low 0.935 | S. cerevisiae deletion strains, locus YNR030W, strain Alg12, active compounds read low 0.63 | S. cerevisiae deletion strains, locus YPL055C, strain LGE1, active compounds read low 0.212 | S. cerevisiae deletion strains, locus YPL241C, strain CIN2, active compounds read low 0.476 | S. cerevisiae deletion strains, locus YPR135W, strain CTF4, active compounds read low 0.558 | S. cerevisiae strains, strain wild type, active compounds read low 0.555

C#CCN(C)C(C)Cc1ccccc1 (stereo not given)
inactive: [1] 1.01 | S. cerevisiae deletion strains, locus YHR079C, strain IRE1, active compounds read low 1.03 | S. cerevisiae deletion strains, locus YJL095W, strain BCK1, active compounds read low 1.02 | S. cerevisiae deletion strains, locus YJR066W, strain TOR1, active compounds read low 0.95 | S. cerevisiae deletion strains, locus YLR113W, strain HOG1, active compounds read low 0.994 | S. cerevisiae deletion strains, locus YNL183C, strain NPR1, active compounds read low 0.959 | S. cerevisiae deletion strains, locus YOR231W, strain MKK1, active compounds read low 1.02 | S. cerevisiae deletion strains, locus YPL256C, strain CLN2, active compounds read low 0.989
